Results filed as inconclusive are left out. Unmarked numbers belong to inactive results. Activity calls are given as the source filed them. Calls follow the shape of the dose curve; as a rule, active = well fitted cell-killing curve with a large enough effect; inconclusive = small, poorly fitted or top-dose-only effect; inactive = flat fitted curve, though single readings scatter.
Potency is read from the fitted curve at half-maximal effect.

The test is described as follows: Cell Viability - LYMP2-011 (AID 969). Also: nearly all actives have a fitted effect of over 60% in size.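 As to viability change, negative = cytotoxic: 0% = DMSO only and full inhibition = 92 µM tetraoctylammonium bromide.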 The note with it: LYMP2-011 lymphoblastoid cells viability; series mostly up to 92.2 µM; viability change, negative = cytotoxic: at the top concentration. From the text:
NIH Chemical Genomics Center [NCGC]
NIH Molecular Libraries Screening Centers Network [MLSCN]
National Institutes of Environmental Health Sciences [NIEHS]
National Toxicology Program [NTP]
We have developed a 1536-well cell-based assay for quantitative high throughput screening (qHTS) against a number of cell lines to determine in vitro cytotoxicity of small molecules. This particular assay uses a human lymphoblastoid cell line (LYMP2-011) purchased from Coriell Institute for Medical Research.
NCGC Assay Protocol Summary:
The CellTiter-Glo luminescent cell viability assay (Promega) is a homogeneous method to measure the number of viable cells in culture. The end point readout of this assay is based on quantitation of intracellular ATP, an indicator of metabolic activity, using the luciferase reaction. Luciferase catalyzes the oxidation of beetle Luciferin to oxyluciferin and light in the presence of ATP. The luminescent signal is proportional to amount of ATP present.
Using the CellTiter-Glo luminescent cell viability assay, the amount of cellular ATP was measured in the lymphoblastoid cell line with complete culture medium following compound treatment for 24 hours. The assay was performed in opaque white Kalypsys 1536-well plates. In the screen, tetraoctylammonium bromide was used as positive control. Library compounds were measured for their ability to cause acute toxicity in the cell line, as reflected by a decrease in intracellular ATP levels, in a concentration-dependent manner. […] AC50 values were determined from concentration-response data modeled with the standard Hill equation.
qHTS protocol for CellTiter Glo lymphoblastoid cellular assay
[Step] [Parameter] [Value] [Description]
1. Reagent; 5 uL; 2500 lymphoblastoid cells/well
2. Time; 5 hr; 37 C incubation
4. Controls; 23 nL; Tetraoctylammonium bromide 6.4pM to 92 uM
5. Time; 24 hr; 37 C incubation
6. Reagent; 5 uL; CellTiter Glo reagent
7. Time; 30 min; Room Temperature
8. Detection; Luminescence; Viewlux plate reader
Keywords: cell viability, cytotoxicity, lymphoblastoid cell line, luminescence, NTPHTS, NTPHTS_NCGC, NIEHS, DSSTox, MLSMR, MLSCN, NIH Roadmap, qHTS, NCGC
With `CC1(C)[C@@H]2CC[C@@]1(C)C(=O)C2`, the “viability change, negative = cytotoxic” value is -3.26%. With `NC(=O)c1ncn([C@@H]2O[C@H](CO)[C@@H](O)[C@H]2O)n1`, the “viability change, negative = cytotoxic” value is -24.2%. `[Cl][In]([Cl])[Cl]`: the “viability change, negative = cytotoxic” value is 0.977%. Same read-out and setting: for `Nc1ccc(S(=O)(=O)Nc2nccs2)cc1` the value was -3.74%.

As for `CCCCCCCCCCCCOS(=O)(=O)O`, the Potency entry was “inactive”.

Turning to `COc1ccccc1O`, the Potency entry is “inactive”.

With `Cc1c(O)cccc1C(=O)N[C@@H](CSc1ccccc1)[C@H](O)CN1C[C@H]2CCCC[C@H]2C[C@H]1C(=O)NC(C)(C)C`, the Potency is 50.1 µM (active).

Take `NCCNCCNCCN`: the “viability change, negative = cytotoxic” value was -11.8%. With `O=C1O[C@H]([C@@H](O)CO)C(O)=C1O`, the “viability change, negative = cytotoxic” value is -7.5%. In the case of `CC12CCC(CC1)C(C)(C)O2`, the “viability change, negative = cytotoxic” value is -3.1%. With `Oc1cccc(O)c1`, the “viability change, negative = cytotoxic” value is -11.2%. The same measure, in the same setting: for `Cc1cc(CC(=O)O)n(C)c1C(=O)c1ccc(Cl)cc1` the value was -0.616%; for `C[C@]12C[C@H](O)[C@H]3[C@@H](CCC4=CC(=O)CC[C@@]43C)[C@@H]1CC[C@@H]2C(=O)CO`, -4.96%. On the same count and under the same terms, next, `NCCNCCNCCNCCN`: -5.13%; `O=C1c2c(O)cccc2Cc2cccc(O)c21`: -10.1%. For `Cc1cc2nc3c(=O)[nH]c(=O)nc-3n(C[C@H](O)[C@H](O)[C@H](O)CO)c2cc1C`, the “viability change, negative = cytotoxic” value was -4.29%. Consider `CCCCOC(=O)c1ccc(O)cc1`, for which the “viability change, negative = cytotoxic” value was 1.47%.

These data come from PubChem BioAssay (NCATS).
